Results reported in PubChem BioAssay (EPA / NIEHS).
Calls of active or inactive are those of the source. Rule for the calls: active = hit-call score of the fitted dose curve at least 0.9, where 1 is the maximum; inactive = score below 0.9.

How the values were obtained:
[1] = read-out: Macrophage colony-stimulating factor (MCSF), CSF1 (gene 1435); test: BSK_hDFCGF_MCSF: BioMAP Diversity Plus: hDFCGF Assay for Macrophage colony-stimulating factor (MCSF) Biomarker Activity (AID 2283060); details: primary human foreskin fibroblasts; actives raise or lower the signal
Procedure, shortened: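 M-CSF levels read by ELISA at 24 h post-dosing in human skin fibroblasts. Parallel cultures stained with SRB assessed cytotoxicity at the same time point; response fitted in both directions against the DMSO baseline.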

[2] = BSK_hDFCGF_SRB: Viability Assessment in the BioMAP Diversity Plus: hDFCGF Assay (AID 2283061); details: primary human foreskin fibroblasts;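 note: cells exposed to compound for 24 h before the read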
Procedure, shortened: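 Viability was read as total protein: after 10% TCA fixation, wells were stained with 0.1% sulforhodamine B and read at 560 nm. Primary human foreskin fibroblasts were dosed for 24 h, with bidirectional fitting versus DMSO.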

[3] = read-out: TIMP metallopeptidase inhibitor 1 (TIMP1), TIMP1 (gene 7076); test: BSK_hDFCGF_TIMP1: BioMAP Diversity Plus: hDFCGF Assay for TIMP metallopeptidase inhibitor 1 (TIMP1) Biomarker Activity (AID 2283062); details: primary human foreskin fibroblasts; actives raise or lower the signal
Procedure, shortened: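 TIMP-1 measured by ELISA 24 h after chemical dosing of primary human skin fibroblasts, with gain or loss fitted relative to DMSO. Parallel SRB staining (560 nm) monitored overt cytotoxicity.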

[4] = read-out: Monokine induced gamma interferon (MIG), CXCL9 (gene 4283); test: BSK_hDFCGF_MIG: BioMAP Diversity Plus: hDFCGF Assay for Monokine induced gamma interferon (MIG) Biomarker Activity (AID 2283063); details: primary human foreskin fibroblasts; actives raise or lower the signal
Procedure, shortened: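 Human primary foreskin fibroblasts in the hDFCGF system, exposed to test chemical for 24 h; MIG measured by ELISA. Bidirectional curve fitting against DMSO negative control as activity baseline.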

[5] = read-out: Matrix Metallopeptidase 1 (MMP1), MMP1 (gene 4312); test: BSK_hDFCGF_MMP1: BioMAP Diversity Plus: hDFCGF Assay for Matrix Metallopeptidase 1 (MMP1) Biomarker Activity (AID 2283064); details: primary human foreskin fibroblasts; actives raise or lower the signal
Procedure, shortened: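 Primary human foreskin fibroblasts exposed to chemicals for 24 h; MMP1 measured by ELISA. Cytotoxicity tracked by SRB staining in parallel cultures; bidirectional fit relative to DMSO.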

[6] = read-out: Vascular cell adhesion molecule 1 (VCAM1), VCAM1 (gene 7412); test: BSK_hDFCGF_VCAM1: BioMAP Diversity Plus: hDFCGF Assay for Vascular cell adhesion molecule 1 (VCAM1) Biomarker Activity (AID 2283065); details: primary human foreskin fibroblasts; actives raise or lower the signal
Procedure, shortened: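 ELISA readout of VCAM-1 on human dermal fibroblast primary cultures, 24 h after chemical exposure. Gain or loss of signal fitted in both directions against DMSO baseline.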

[7] = read-out: Plasminogen activator inhibitor-1 (PAI1), SERPINE1 (gene 5054); test: BSK_hDFCGF_PAI1: BioMAP Diversity Plus: hDFCGF Assay for Plasminogen activator inhibitor-1 (PAI1) Biomarker Activity (AID 2283066); details: primary human foreskin fibroblasts; actives raise or lower the signal
Procedure, shortened: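 Human foreskin fibroblasts in the hDFCGF system were dosed with compound for 24 h; PAI-1 was quantified by ELISA. Bidirectional curve fitting used DMSO as negative control and baseline.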

[8] = read-out: Intercellular Adhesion Molecule 1 (ICAM1), ICAM1 (gene 3383); test: BSK_KF3CT_ICAM1: BioMAP Diversity Plus: KF3CT Assay for Intercellular Adhesion Molecule 1 (ICAM1) Biomarker Activity (AID 2283067); details: primary human keratinocytes with fibroblasts; actives raise or lower the signal
Procedure, shortened: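 Cell-surface ICAM-1 was measured by ELISA 24 h after dosing primary human skin keratinocytes co-cultured with fibroblasts. Parallel SRB staining tracked overt cytotoxicity. Gain or loss of signal was fitted relative to DMSO.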

[9] = BSK_KF3CT_SRB: Viability Assessment in the BioMAP Diversity Plus: KF3CT Assay (AID 2283069); details: primary human keratinocytes with fibroblasts;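 note: total protein by sulforhodamine B staining as a cytotoxicity measure; read 24 h after compound addition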
Procedure, shortened: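 Human keratinocyte and foreskin fibroblast co-culture exposed to chemical for 24 h. Total protein measured in parallel cultures by 0.1% sulforhodamine B staining after 10% TCA fixation, read at 560 nm; bidirectional fit relative to DMSO.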

[10] = read-out: Interleukin-1 alpha (IL1a), IL1A (gene 3552); test: BSK_KF3CT_IL1a: BioMAP Diversity Plus: KF3CT Assay for Interleukin-1 alpha (IL1a) Biomarker Activity (AID 2283070); details: primary human keratinocytes with fibroblasts; actives raise or lower the signal
Procedure, shortened: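 Primary human keratinocyte plus foreskin fibroblast co-culture, dosed and measured at 24 h in 96-well plates. IL-1a level quantified by ELISA; bidirectional fit relative to DMSO.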

[11] = read-out: TIMP metallopeptidase inhibitor 2 (TIMP2), TIMP2 (gene 7077); test: BSK_KF3CT_TIMP2: BioMAP Diversity Plus: KF3CT Assay for TIMP metallopeptidase inhibitor 2 (TIMP2) Biomarker Activity (AID 2283071); details: primary human keratinocytes with fibroblasts; actives raise or lower the signal
Procedure, shortened: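 Human primary keratinocyte/foreskin fibroblast co-culture dosed with chemical and sampled at 24 h. TIMP-2 levels quantified by ELISA; bidirectional fitting against DMSO negative control as baseline.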

[12] = read-out: Transforming growth factor beta 1 (TGFb1), TGFB1 (gene 7040); test: BSK_KF3CT_TGFb1: BioMAP Diversity Plus: KF3CT Assay for Transforming growth factor beta 1 (TGFb1) Biomarker Activity (AID 2283072); details: primary human keratinocytes with fibroblasts; actives raise or lower the signal
Procedure, shortened: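 Human keratinocyte plus foreskin fibroblast primary co-culture, dosed with chemical for 24 h. TGF-b1 quantified by ELISA. Activity fitted bidirectionally against DMSO negative control as baseline.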

[13] = read-out: C-C motif chemokine 2 (Homo sapiens) (UniProt P13500); test: BSK_KF3CT_MCP1: BioMAP Diversity Plus: KF3CT Assay for Monocyte Chemoattractant Protein 1 (MCP1/CCL2) Biomarker Activity (AID 2283073); details: primary human keratinocytes with fibroblasts; actives raise or lower the signal
Procedure, shortened: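 ELISA read-out of MCP-1, 24 h post-dose, in primary human skin keratinocytes co-cultured with fibroblasts. Parallel SRB staining monitors cytotoxicity; changes fitted both directions relative to DMSO.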

[14] = read-out: Matrix Metallopeptidase 9 (MMP9), MMP9 (gene 4318); test: BSK_KF3CT_MMP9: BioMAP Diversity Plus: KF3CT Assay for Matrix Metallopeptidase 9 (MMP9) Biomarker Activity (AID 2283074); details: primary human keratinocytes with fibroblasts; actives raise or lower the signal;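 for AC50: MMP9 protein level quantified by ELISA in the co-culture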
Procedure, shortened: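 Human keratinocyte and foreskin fibroblast co-culture exposed to chemicals for 24 h; MMP9 biomarker measured by ELISA, bidirectional fitting relative to DMSO; cytotoxicity tracked by SRB total protein staining in parallel cultures.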

[15] = read-out: urokinase plasminogen activator (uPA), PLAU (gene 5328); test: BSK_KF3CT_uPA: BioMAP Diversity Plus: KF3CT Assay for urokinase plasminogen activator (uPA) Biomarker Activity (AID 2283075); details: primary human keratinocytes with fibroblasts; actives raise or lower the signal
Procedure, shortened: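 Primary human keratinocyte/foreskin fibroblast co-culture exposed to chemical; uPA measured by ELISA at 24 h. Bidirectional fit versus DMSO, with parallel SRB total-protein staining for cytotoxicity.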

[16] = read-out: CD40, CD40 (gene 958); test: BSK_LPS_CD40: BioMAP Diversity Plus: LPS Assay for CD40 Biomarker Activity (AID 2283076); details: primary human HUVEC with PBMC; actives raise or lower the signal
Procedure, shortened: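 In the LPS system of human endothelial cells with peripheral blood mononuclear cells, CD40 levels were read by ELISA 24 h post-treatment. Signal changes in either direction were fitted against the DMSO baseline, with parallel SRB protein staining.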

[17] = read-out: E-selectin (Homo sapiens) (UniProt P16581); test: BSK_LPS_Eselectin: BioMAP Diversity Plus: LPS Assay for Eselectin Biomarker Activity (AID 2283077); details: primary human HUVEC with PBMC; actives raise or lower the signal
Procedure, shortened: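 E-selectin ELISA on LPS-stimulated endothelial cell/PBMC co-cultures, read 24 h post-treatment; gains and losses fitted against DMSO. Parallel SRB staining (0.1% SRB after 10% TCA fixation, 560 nm) flags overt cytotoxicity.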

[18] = read-out: Interleukin-8 (IL8), CXCL8 (gene 3576); test: BSK_LPS_IL8: BioMAP Diversity Plus: LPS Assay for Interleukin-8 (IL8) Biomarker Activity (AID 2283078); details: primary human HUVEC with PBMC; actives raise or lower the signal
Procedure, shortened: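 ELISA read-out of IL-8 after 24 h chemical treatment of LPS-activated endothelial/PBMC human primary co-cultures. Changes either up or down relative to DMSO; overt cytotoxicity checked by sulforhodamine B staining in parallel wells.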

[19] = BSK_LPS_SRB: Viability Assessment in the BioMAP Diversity Plus: LPS Assay (AID 2283079); details: primary human HUVEC with PBMC;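 note: total protein by sulforhodamine B absorbance as a cytotoxicity measure; measured one day after compound addition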
Procedure, shortened: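 SRB viability endpoint: cells fixed with 10% TCA, stained with 0.1% SRB, read at 560 nm, 24 h post-dose. HUVEC/PBMC co-culture; signal change in either direction scored relative to DMSO.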

Measured: AC50

Sequence of E-selectin (Homo sapiens) (P16581 whole entry, looked up): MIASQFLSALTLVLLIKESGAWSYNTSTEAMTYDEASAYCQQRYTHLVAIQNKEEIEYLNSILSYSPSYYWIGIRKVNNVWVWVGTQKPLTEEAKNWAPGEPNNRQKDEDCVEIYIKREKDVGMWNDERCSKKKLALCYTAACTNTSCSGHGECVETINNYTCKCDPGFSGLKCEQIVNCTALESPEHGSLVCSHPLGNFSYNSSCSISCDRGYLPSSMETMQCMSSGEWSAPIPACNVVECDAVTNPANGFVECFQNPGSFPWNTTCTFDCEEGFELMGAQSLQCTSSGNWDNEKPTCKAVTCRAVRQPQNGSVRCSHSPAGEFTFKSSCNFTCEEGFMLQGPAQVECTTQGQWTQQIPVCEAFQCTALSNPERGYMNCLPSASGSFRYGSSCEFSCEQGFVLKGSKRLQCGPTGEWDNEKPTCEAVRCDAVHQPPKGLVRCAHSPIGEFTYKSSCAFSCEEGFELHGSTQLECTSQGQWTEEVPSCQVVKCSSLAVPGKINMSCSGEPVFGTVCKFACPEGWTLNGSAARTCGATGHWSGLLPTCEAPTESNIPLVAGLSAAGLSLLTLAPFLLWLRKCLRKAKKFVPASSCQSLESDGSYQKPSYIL

CCCCN(CC)c1c([N+](=O)[O-])cc(C(F)(F)F)cc1[N+](=O)[O-]
active: [1] 29.8 µM | [2] 30.1 µM | [5] 4.66 µM | [7] 31.1 µM | [14] 22.1 µM | [16] 34.2 µM | [17] 20 µM
inactive: all other assays above

CCc1cccc(C)c1N(C(=O)CCl)C(C)COC (stereo unspecified)
active: [16] 17.5 µM
not listed: [7]
inactive: all other assays above

COc1cccc(C(=O)NN(C(=O)c2cc(C)cc(C)c2)C(C)(C)C)c1C
inactive: all assays above
